Source: the supplement of paper PMC6658780
Counter-ions that a name gives are not always drawn. ± gives the standard deviation of the averaged measurements.

tested on: Escherichia coli ATCC BAA-2469; test: percent growth inhibition of drug alone vs DMSO control; higher = more growth inhibition; conditions: antibiotic (0.125x MIC): none (0.1% DMSO); 7 µM
Experimental: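 Prestwick drugs tested at 20 uM and 7 uM with an antibiotic at 0.125x MIC (16 mg/L when MIC >128 mg/L) against E. coli ATCC BAA-2469 (NDM-1) in CAMHB, 384-well plates, duplicate runs. Percent growth inhibition was computed from OD600 (24 h minus 0 h) relative to DMSO wells. Drug + DMSO-only wells are also given. […]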

| Structure (SMILES) | percent growth inhibition of drug alone |
| --- | --- |
| Cc1cn([C@H]2C[C@H](N=[N+]=[N-])[C@@H](CO)O2)c(=O)[nH]c1=O [Zidovudine, AZT] | 102 ± 2.3% |
| CCOC(=O)c1ccc(N)cc1 [Benzocaine] | -0.533 ± 1.7% |
| Cc1c(N(C)C)c(=O)n(-c2ccccc2)n1C [Amidopyrine] | 0.00227 ± 1.1% |
| N[C@@H]1CCCCN(c2c(F)cc3c(=O)c(C(=O)O)cn(C4CC4)c3c2Cl)C1 [Besifloxacin hydrochloride] | 3.86 ± 3.6% |
| CCCCC(CC)CNC(=N)NC(=N)NCCCCCCNC(=N)NC(=N)NCC(CC)CCCC (stereo not given) [Alexidine dihydrochloride] | 102 ± 2% |
| CCC[C@@H]1C[C@@H](C(=O)N[C@@H]([C@H]2O[C@H](SC)[C@H](O)[C@@H](O)[C@H]2O)[C@H](C)Cl)N(C)C1 [Clindamycin hydrochloride] | 12.8 ± 13% |
| Oc1c(Cl)cc(Cl)c2cccnc12 [Chloroxine] | 13.1 ± 9.1% |
| OCCN1CCN(CCCN2c3ccccc3Sc3ccc(C(F)(F)F)cc32)CC1 [Fluphenazine dihydrochloride] | 1.91 ± 1.5% |
| Cc1c(OCC(F)(F)F)ccnc1C[S+]([O-])c1nc2ccccc2[nH]1 (stereo not given) [Lansoprazole] | 2.04 ± 3.3% |
| C[C@H]1[C@H](NC(=O)/C(=N\OC(C)(C)C(=O)O)c2csc(N)n2)C(=O)N1S(=O)(=O)O [Aztreonam] | 13.2 ± 14% |
| CC(=O)OC[C@H]1O[C@@H]([S-])[C@H](OC(C)=O)[C@@H](OC(C)=O)[C@@H]1OC(C)=O.CCP(CC)CC.[Au+] [Auranofin] | 5.6 ± 2.6% |
| Cc1cc(N)c2ccccc2[n+]1CCCCCCCCCC[n+]1c(C)cc(N)c2ccccc21 [Dequalinium dichloride] | 2.01 ± 0.53% |
| CC1CS(=O)(=O)CCN1/N=C/c1ccc([N+](=O)[O-])o1 (stereo not given) [Nifurtimox] | 1.01 ± 1.2% |
| COc1ccc2c(c1)c(CC(=O)OCC(=O)O)c(C)n2C(=O)c1ccc(Cl)cc1 [Acemetacin] | 2.19 ± 1% |
| Nc1nnc(-c2cccc(Cl)c2Cl)c(N)n1 [Lamotrigine] | 2.35 ± 0.19% |
| CCCCCCCCCCCCCCCC[N+](C)(C)CCN(Cc1ccc(OC)cc1)c1ncccn1 [Thonzonium bromide] | 3.7 ± 4.2% |
| C#C[C@]1(O)CC[C@H]2[C@@H]3CCC4=C(CCC(=O)C4)[C@H]3CC[C@@]21C [Norethynodrel] | 0.455 ± 0.56% |
| O=C(O)CN(CCN(CC(=O)O)CC(=O)O)CCN(CC(=O)O)CC(=O)O [Pentetic acid] | 0.0597 ± 2.1% |
| Nc1c2ccccc2nc2ccccc12 [Aminacrine] | 1.8 ± 0.95% |
| Cc1cc(/C=C/c2ccc3cc(N(C)C)ccc3[n+]2C)c(C)n1-c1ccccc1 [Pyrvinium pamoate] | 11.8 ± 12% |
| Nc1nc(O)c2ncn(CCC(CO)CO)c2n1 [Penciclovir] | 1.39 ± 3.5% |

same assay, conditions: antibiotic (0.125x MIC): none (0.1% DMSO); 20 µM

| Structure (SMILES) | percent growth inhibition of drug alone |
| --- | --- |
| Cc1cn([C@H]2C[C@H](N=[N+]=[N-])[C@@H](CO)O2)c(=O)[nH]c1=O [Zidovudine, AZT] | 115 ± 12% |
| CCOC(=O)c1ccc(N)cc1 [Benzocaine] | 1.27 ± 1.7% |
| Cc1c(N(C)C)c(=O)n(-c2ccccc2)n1C [Amidopyrine] | -1.02 ± 2.5% |
| CCCCC(CC)CNC(=N)NC(=N)NCCCCCCNC(=N)NC(=N)NCC(CC)CCCC (stereo not given) [Alexidine dihydrochloride] | 112 ± 12% |
| CCC[C@@H]1C[C@@H](C(=O)N[C@@H]([C@H]2O[C@H](SC)[C@H](O)[C@@H](O)[C@H]2O)[C@H](C)Cl)N(C)C1 [Clindamycin hydrochloride] | 35.5 ± 16% |
| Oc1c(Cl)cc(Cl)c2cccnc12 [Chloroxine] | 102 ± 8% |
| OCCN1CCN(CCCN2c3ccccc3Sc3ccc(C(F)(F)F)cc32)CC1 [Fluphenazine dihydrochloride] | 3.64 ± 1.5% |
| Cc1c(OCC(F)(F)F)ccnc1C[S+]([O-])c1nc2ccccc2[nH]1 (stereo not given) [Lansoprazole] | 4.77 ± 4.3% |
| CC(=O)OC[C@H]1O[C@@H]([S-])[C@H](OC(C)=O)[C@@H](OC(C)=O)[C@@H]1OC(C)=O.CCP(CC)CC.[Au+] [Auranofin] | 20.1 ± 20% |
| Cc1cc(N)c2ccccc2[n+]1CCCCCCCCCC[n+]1c(C)cc(N)c2ccccc21 [Dequalinium dichloride] | 12.5 ± 11% |
| CC1CS(=O)(=O)CCN1/N=C/c1ccc([N+](=O)[O-])o1 (stereo not given) [Nifurtimox] | 1.15 ± 4.3% |
| COc1ccc2c(c1)c(CC(=O)OCC(=O)O)c(C)n2C(=O)c1ccc(Cl)cc1 [Acemetacin] | 1.2 ± 0.59% |
| Nc1nnc(-c2cccc(Cl)c2Cl)c(N)n1 [Lamotrigine] | 1.91 ± 1.2% |
| O=C1OCCN1/N=C/c1ccc([N+](=O)[O-])o1 [Furazolidone] | 115 ± 13% |
| C#C[C@]1(O)CC[C@H]2[C@@H]3CCC4=C(CCC(=O)C4)[C@H]3CC[C@@]21C [Norethynodrel] | 5.02 ± 3.1% |
| O=C(O)CN(CCN(CC(=O)O)CC(=O)O)CCN(CC(=O)O)CC(=O)O [Pentetic acid] | 0.251 ± 0.41% |
| Nc1c2ccccc2nc2ccccc12 [Aminacrine] | 21 ± 13% |
| Cc1cc(/C=C/c2ccc3cc(N(C)C)ccc3[n+]2C)c(C)n1-c1ccccc1 [Pyrvinium pamoate] | 13.6 ± 3.2% |
| Nc1nc(O)c2ncn(CCC(CO)CO)c2n1 [Penciclovir] | -1.4 ± 2.5% |
